Measurements as given in PubChem BioAssay (NCATS).
Results filed as inconclusive are left out.

Assay: qHTS for identification of novel therapeutic agents for treatment of microphthalmiaassociated transcription factor (MiT) renal cell carcinoma (RCC) (AID 1963991)
Conditions: TFE3-RCC UOK109 viability, CellTiter-Glo, 48 h; measured here: UOK109 Z-AUC; stronger effect = lower value
Outline: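 Three TFE3-fusion RCC lines (UOK109, UOK124, UOK145), 500 cells/well in complete medium, were treated with MIPE 4.0 compounds for 48 hours at 37 C. Viability was by CellTiter-Glo luminescence, normalized to DMSO (100%) and empty wells (0%); curves fitted over 11 concentrations.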

Compound	z-score
CN1[C@H]2CC(OC(=O)[C@@H](CO)c3ccccc3)C[C@H]1[C@H]1O[C@H]12 (stereo partly drawn)	0.573
CC(C)N(CC[C@H](c1ccccc1)c1cc(CO)ccc1O)C(C)C	0.828
CC[C@H]1OC(=O)[C@H](C)[C@@H](O[C@H]2C[C@@](C)(OC)[C@@H](O)[C@H](C)O2)[C@H](C)[C@@H](O[C@@H]2O[C@@H](C)C[C@H](N(C)C)[C@@H]2O)[C@](C)(O)C[C@@H](C)C(=O)[C@H](C)[C@@H](O)[C@]1(C)O	0.677
CC(=O)O[C@H]1C[C@@H]2CC[C@H]3[C@H]4C[C@H]([N+]5(C)CCCCC5)[C@@H](OC(C)=O)[C@@]4(C)CC[C@@H]3[C@@]2(C)C[C@H]1N1CCCCC1	0.765

Same assay, conditions: TFE3-RCC viability, CellTiter-Glo, 48 h; measured here: UOK124 Z-AUC; stronger effect = lower value

Compound	z-score
CC(C)OC(=O)[C@H](C)N[P@](=O)(OC[C@H]1O[C@@H](n2ccc(=O)[nH]c2=O)[C@](C)(F)[C@H]1O)Oc1ccccc1	1.3
Cc1cn([C@@H]2O[C@H](CO)[C@@H](O)[C@H]2F)c(=O)[nH]c1=O	0.993
C=CC(=O)Nc1ccc2ncnc(Nc3ccc(OCc4cccc(F)c4)c(Cl)c3)c2c1	-3.02
COc1ccc(C=Cc2cc(OC)c(OC)c(OC)c2)cc1NC(=O)[C@H](N)CO	-3.86
CC(C)C[C@H](NC(=O)CNC(=O)c1cc(Cl)ccc1Cl)B1OC(=O)CC(CC(=O)O)(C(=O)O)O1 (stereo partly drawn)	-3.62
C[C@@H]1[C@H](C)CC[C@]2(C(=O)O)CC[C@]3(C)C(=CC[C@@H]4[C@@]5(C)C[C@@H](O)[C@H](O)[C@@](C)(CO)[C@H]5CC[C@]43C)[C@@H]12	0.271
COC(=O)[C@@H]1CC2=CC(=O)CC[C@]2(C)[C@@]23O[C@@H]2C[C@@]2(C)[C@H](CC[C@@]24CCC(=O)O4)[C@@H]13	0.454
O=C(O)C(=O)Nc1cccc(C2=NN=N[N]2)c1	0.525
C[N+]1(C)[C@@H]2C[C@@H](OC(=O)C(O)(c3cccs3)c3cccs3)C[C@H]1[C@@H]1O[C@@H]12	0.59
OCCN1C[C@H](O)[C@@H](O)[C@H](O)[C@@H]1CO	0.522
CN[C@H](CC(C)C)C(=O)N[C@H]1C(=O)N[C@@H](CC(N)=O)C(=O)N[C@@H]2C(=O)N[C@H]3C(=O)N[C@H](C(=O)N[C@H](C(=O)O)c4cc(O)cc(O)c4-c4cc3ccc4O)[C@H](O)c3ccc(c(Cl)c3)Oc3cc2cc(c3O[C@@H]2O[C@H](CO)[C@@H](O)[C@H](O)[C@@H]2O[C@H]2C[C@](C)(N)[C@H](O)[C@H](C)O2)Oc2ccc(cc2Cl)[C@H]1O	0.868
C=C1CCC2[C@](C)(CO)C(O)CC[C@]2(C)C1CC=C1C(=O)OCC1O (stereo partly drawn)	-0.457
COC[C@H](NC(=O)c1cnc(C)s1)C(=O)N[C@@H](COC)C(=O)N[C@@H](Cc1ccccc1)C(=O)[C@@]1(C)CO1	-0.856
C[C@H]1O[C@H](O[C@H]2[C@H](O)[C@@H](O)[C@@H](O[C@H]3[C@H](O)[C@@H](O)C(O)O[C@H]3CO)O[C@H]2CO)[C@H](O)[C@@H](O)[C@H]1N[C@H]1C=C(CO)[C@@H](O)[C@H](O)[C@@H]1O (stereo partly drawn)	0.169
CNC(=O)Nc1ccc(-c2nc(N3CC4CCC(C3)O4)c3cnn(C4CCC5(CC4)OCCO5)c3n2)cc1	-1.26
C=C1C[C@@]2(O)O[C@@]3(C[C@H]2C(C)C)[C@H](C)CC[C@H]13	0.339
CC(=O)OCC(=O)[C@@]12N=C(C)O[C@H]1C[C@H]1[C@@H]3CCC4=CC(=O)C=C[C@]4(C)[C@@H]3[C@@H](O)C[C@@]12C	0.48

Compound	z-score
CCCCCCCCCCCCCCCC(=O)OC[C@@H](NC(=O)C(Cl)Cl)[C@H](O)c1ccc([N+](=O)[O-])cc1	0.082
COc1cc([C@@H]2c3cc4c(cc3[C@H](O)[C@H]3COC(=O)[C@@H]23)OCO4)cc(OC)c1OC	-1.77
CC(=O)N[C@H]1[C@@H]([C@H](O)[C@H](O)CO)OC(C(=O)O)=C[C@@H]1N=C(N)N	0.639
NC(=O)c1ncn([C@@H]2O[C@H](CO)[C@@H](O)[C@@H]2O)c1O	0.298
CS(=O)(=O)N1CCc2c(-c3cnc(N)nc3)nc(N3CCOCC3)nc21	-1.41
Cc1onc(-c2ccccc2)c1C(=O)N[C@@H]1C(=O)N2[C@@H](C(=O)O)C(C)(C)S[C@@H]12	0.727
COc1ccc(Nc2cc(-c3cnc(N)nc3)nc(N3CCOCC3)n2)cn1	-2.53
CCC[C@H]1C[C@H](C(=O)N[C@@H]([C@@H]2O[C@@H](SC)[C@@H](O)[C@@H](O)[C@@H]2O)[C@H](C)Cl)N(C)C1	0.328
CC(C)(O)[C@H]1CC[C@@](C)([C@H]2[C@@H](O)C[C@@]3(C)[C@@H]4C[C@H](O[C@@H]5O[C@H](CO)[C@@H](O)[C@H](O)[C@@H]5O)[C@H]5C(C)(C)[C@@H](O[C@@H]6OC[C@@H](O)[C@H](O)[C@@H]6O)CC[C@@]56C[C@@]46CC[C@]23C)O1	0.41
CC(C)(C)[C@H](NC(=O)c1ccc(N)c(Cl)c1)C(=O)N1CCC[C@@H]1C(=O)N[C@H](C#N)CC(=O)O	2.68
CC(=O)NC(CS)C(=O)O (stereo not drawn)	0.0619
N#CNC(=NCCCCCCOc1ccc(Cl)cc1)Nc1ccncc1	-2.82
Cc1ccc(O)c(C(CCN(C(C)C)C(C)C)c2ccccc2)c1 (stereo not drawn)	0.794
CN1[C@H]2CC(OC(=O)[C@@H](CO)c3ccccc3)C[C@H]1[C@H]1O[C@H]12 (stereo partly drawn)	0.895
CC(C)N(CC[C@H](c1ccccc1)c1cc(CO)ccc1O)C(C)C	0.666
CC[C@H]1OC(=O)[C@H](C)[C@@H](O[C@H]2C[C@@](C)(OC)[C@@H](O)[C@H](C)O2)[C@H](C)[C@@H](O[C@@H]2O[C@@H](C)C[C@H](N(C)C)[C@@H]2O)[C@](C)(O)C[C@@H](C)C(=O)[C@H](C)[C@@H](O)[C@]1(C)O	0.444
CC(=O)O[C@H]1C[C@@H]2CC[C@H]3[C@H]4C[C@H]([N+]5(C)CCCCC5)[C@@H](OC(C)=O)[C@@]4(C)CC[C@@H]3[C@@]2(C)C[C@H]1N1CCCCC1	0.686
